Nrf2 activator: qHTS of Nrf2 Activators | actives 0.31% (n = 410,000) | Potency, µM (doses to about 46.1 µM), without a hit: top-dose activation, most hits filed as activators | AREc32 ARE-luciferase reporter (MCF7-derived line), luminescence, 24 h; note: potency is the fitted concentration of half-maximal effect; % of control where 0% means no effect; nearly all actives have a fitted effect of over 65% in size
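AREc32 cells carrying an ARE-driven firefly luciferase, 1000 cells/well in OPTI-MEM with 5% FBS, dosed after overnight attachment and incubated 24 hr at 37 deg C. Steady-Glo luminescence read after 30 min at RT.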
ClpP mod: qHTS Assay for Activators of ClpP. ATP-dependent Clp protease proteolytic subunit (Bacillus subtilis (strain 168)), P80244. purified B. subtilis ClpP, FRET peptide cleavage, 20 min. Potency, µM (top dose mostly 57.5 µM), inactives show at the highest dose activity change, negative = active. actives 1.9% (n = 340,000). AID 651965, 2013; active = well fitted falling curve with a large enough effect; inconclusive = small, poorly fitted or top-dose-only effect; inactive = no such curve, though single readings can be large or run the other way; note: potency is the fitted concentration of half-maximal effect; the source files actives as falling curves though it sought activators and does not explain the sign; nearly all actives have a fitted effect of over 65% in size
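Buffer: 100 mM Tris/HCl pH8, 100 mM KCl, 0.05% low protease BSA, 2.5% glycerol, 0.01% Tween-20. ClpP 10 microg/mL final; 20 min RT; delta FRET normalized to ADEP and DMSO controls.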
A549 tox: Nrf2 qHTS screen for inhibitors: counterscreen for cytotoxicity; A549 ARE-Fluc cells, CellTiter-Fluor viability, 18-24 h; Potency, µM (doses to about 46 µM), for inactives: at the top dose activity change, negative = cytotoxicity, actives largely listed as inhibitors; actives 0.16% (n = 390,000); AID 504648, 2011; note: potency is the fitted concentration of half-maximal effect; % is set by controls: 0 for no effect and ±100 for the full control effect
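Cytotoxicity counterscreen: CellTiter-Fluor fluorescence was measured in A549 ARE_Fluc cells after 18-24 h of compound exposure in a concentration series. The subsequent BugLite luminescent read reports ARE-luciferase activity.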
miR-21 reporter: qHTS Assay for Modulators of miRNAs and/orActivators of miR-21. HeLa miR-21 FLuc reporter, luciferase, 48 h. Potency, µM (top dose mostly 38.3 µM), for the others: at the highest dose activity change, positive = activation, actives largely listed as activators. 340,000 tested, under 10 active;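 note: % of control where 0% means no effect; miR-21 action dims this reporter so a rising signal means less miR-21 action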
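HeLa cells stably expressing CMV-driven firefly luciferase with a downstream miR-21 binding sequence, endogenously expressing miR-21, were treated with titrations (up to about 40uM final) for 48 hours at 37 degree Celsius. Luciferase luminescence was read after lysis.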
Nrf2 inh: Nrf2 qHTS screen for inhibitors; A549 ARE-Fluc reporter, luciferase luminescence, 18-24 h; Potency, µM (titrated, usually from 46 µM), for inactives: at the highest dose activity change, negative = inhibition, most hits filed as inhibitors; actives 2.1% (n = 360,000); AID 504444, 2011; note: potency is the fitted concentration of half-maximal effect; % is set by controls: 0 for no effect and ±100 for the full control effect; nearly all actives have a fitted effect of over 60% in size
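Quantitative HTS in A549 cells stably bearing an antioxidant response element-firefly luciferase construct. Inhibition of Nrf2-driven transcription was scored by luminescence after 18-24 h of compound exposure at 37 °C.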
IL2 activator: qHTS of IL-2 Activators. IL-2 activation reporter assay, cell-based qHTS; stimulated with anti-CD3/CD4/CD28 beads; in transgenic mouse T cells. activation, % (series mostly up to about 46 µM). actives 0.065% (n = 360,000). AID 652025, 2013; in the data active = activation above about 50%; inconclusive = mostly about 30% to 49%; note: 0% is about no effect
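Readout: EGFP and DsRed signals by fluorescent plate cytometry. Unstimulated transgenic mouse T cells received compound 60 min before antibody-bead stimulation, then incubated 18 h at 37 degrees C.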
Starred values were filed as active, the others as inactive; ? = inconclusive; / = not tested or not shown; [ ] = dose if it differs, or a comment. An excerpt weighted towards active compounds, which were near 3.7% of everything screened. Unless noted, calls come from the whole dose curve; as a rule, active = well fitted curve in the direction sought with a large enough effect; inconclusive = small, poorly fitted or top-dose-only effect, or another doubt; inactive = no such curve, though single readings can be large; an effect the other way counts as inactive or inconclusive.

SMILES | Nrf2 activator | ClpP mod | A549 tox | miR-21 reporter | Nrf2 inh | IL2 activator
Cc1nn(C(C)C(=O)N2CCN(c3ccc(Cl)cc3)CC2)c(=O)c2cc3occc3n12 (centres undefined) | 3% | -6% | -13% | ? | 21µM* | /
O=C(NCc1ccc(Cl)cc1)c1cc2cccc3c2n1CCS3 | 1% | 22µM* | 12% | 17% | ? | /
CCCCCCCC(=O)N/N=C/c1ccc([N+](=O)[O-])o1 | 12% | 1% | -2% | -8% | ? | 0
Cc1cccc(CNC(=O)Cc2ccc(NC(=O)N3CCCCc4ccccc43)cc2)c1 | 7% | -1% | -1% | -1% | ? | /
CCC(C)NC(=O)CSc1nc2cc3c(cc2c(=O)n1CCCCCC(=O)NCc1ccc(OC)cc1)OCO3 (centres undefined) | -1% | 2% | -1% | -5% | / | /
CC(=O)COC(=O)C1CCN(S(=O)(=O)c2cc([N+](=O)[O-])ccc2Cl)CC1 | 14µM* | 0% | 3% | -16% | 4% | -2
O=C(Nc1nc(Nc2cc(F)cc(F)c2)nc(NC2CCCC2)n1)OCc1ccccc1 | / | / | 1% | / | 10% | /
Fc1ccc(Nc2nc(SCc3ccc(Cl)cc3)nc3ccccc23)cc1 | 0% | 35µM* | ? | 11% | / | /
Cc1ccccc1OCC(=O)Nc1ccc(Cc2ccncc2)cc1 | 0% | -2% | 5% | 3% | 13µM* | -3
CCOc1ccccc1CNc1ncnc2ccc(-c3c(C)noc3C)cc12 | 26% | / | 0% | / | 16µM* | -1
Cc1nc(SCC(=O)Nc2ccccn2)n[nH]1 | -1% | / | -5% | 1% | 12% | -2
COc1ccccc1CNS(=O)(=O)c1c(C)nc2sc(C)cn2c1=O | -1% | 32µM* | 0% | -1% | 20% | /
CCOc1ccc(NC(=O)C2CCC(CNS(=O)(=O)c3ccc(Br)s3)CC2)cc1 (centres undefined) | 1% | 5% | 2% | -15% | 4% | /
CCOc1ccccc1NC(=O)Cn1ccn(Cc2ccc(C)cc2)c(=O)c1=O | 0% | -1% | 1% | 16% | -4% | /
O=C(c1ccc(S(=O)(=O)Nc2ccccc2)cc1)N1CCCC(C(F)(F)F)C1 (centres undefined) | 0% | -2% | ? | 10% | 26µM* | 0
Cc1ccc(NC(=O)Nc2ccc3c(c2)N(C)C(=O)CS3)cc1C | -1% | 0% | -11% | 20% | ? | -2
O=C(Nc1ccc2c(c1)OCO2)N1CCN(Cc2ccco2)CC1 | 0% | / | 6% | -1% | 16µM* | -1
COc1ccccc1-c1nnc2sc(-c3ccc(N(C)C)cc3)nn12 | 0% | 25µM* | ? | 20% | ? | 0
COc1ccc(CNC(=O)c2cnc3sc(N4CCOCC4)nn3c2=O)cc1 | 0% | ? | 14% | 1% | -23% | /
Cc1ccccc1/C=C1\Oc2ccccc2C1=O | 13µM* | -1% | -5% | / | 7% | 0
O=C(COC(=O)CCCN1C(=O)c2cccc3cccc(c23)C1=O)Nc1cccc(C(F)(F)F)c1 | 2% | 28µM* | -7% | -8% | -21% | -3
Cc1ccc(S(=O)(=O)c2nnn3c2nc(NC(C)c2ccccc2)c2sccc23)cc1 (centres undefined) | 1% | -7% | 0% | 0% | ? | /
O=C(Nc1ccccc1N1CCCCC1)c1ncoc1-c1ccc(F)cc1 | 6% | 28µM* | 22% | -5% | ? | 0
COc1cccc(NC(=O)CSc2nc3ccccc3c(=O)n2C)c1 | 3% | 0% | -10% | 19% | 15µM* | 0
O=C(Nc1nc(-c2ccccc2)c(-c2ccccc2)s1)c1ccc(S(=O)(=O)N2CCCCC2)cc1 | 2% | -2% | 3% | -3% | 5% | 0
SMILES | Nrf2 activator | ClpP mod | A549 tox | miR-21 reporter | Nrf2 inh | IL2 activator
COc1ccc(Br)cc1CNC(=O)c1ccc2c(c1)nc1n2CCCCC1 | -1% | -1% | -7% | 0% | / | /
CCC(=O)N1CCc2cc(Br)cc(S(=O)(=O)CCC(=O)NCCc3cccc(C)c3)c21 | 1% | 0% | 3% | 0% | / | /
CCOc1ccc(S(=O)(=O)NCCc2csc3nc(-c4ccc(F)cc4)nn23)cc1 | 4% | 1% | -14% | 23% | / | /
CCOC(=O)c1c(NC(=O)c2cccs2)sc(CC)c1-c1cccs1 | -1% | 32µM* | ? | -5% | ? | -2
O=C(Nc1ccc(N2CCOCC2)c(S(=O)(=O)Nc2ccccc2Cl)c1)c1ccccc1 | 0% | 0% | -8% | / | 16µM* | -1
CCc1cccc(C)c1NC(=O)C(C)Sc1nc2c(c(=O)[nH]1)CCCC2 (centres undefined) | 0% | -2% | 10% | -1% | 18% | /
CC(NC(=O)c1cccc(S(=O)(=O)N2CCN(Cc3ccccc3)CC2)c1)c1ccc(Br)cc1 (centres undefined) | 3% | 25µM* | 1% | 9% | ? | -3
CCOC(=O)c1cccc(NC(=O)Nc2ccc3c(c2)N(C)C(=O)c2ccccc2S3)c1 | 0% | -2% | -20% | 17% | 21µM* | /
Cc1ccc(C)c(NS(=O)(=O)c2cc(C(=O)NCCSC3CCCCC3)ccc2C)c1 | 1% | 0% | -30% | 16% | ? | -3
CCOC(=O)c1cc(NC(=O)c2ccc(F)cc2)c(=O)n2c1oc1ccc(Cl)cc12 | -1% | 1% | 3% | -10% | 5% | /
O=C(O)c1cccc(N2CCCC2)c1 | -1% | 28µM* | -1% | -10% | 8% | -1
COc1ccc(S(=O)(=O)N2CCOCC2)cc1NC(=O)COC(=O)c1[nH]c(C)c(C(C)=O)c1C | 3% | / | 4% | / | ? | -1
COc1ccc(OC)c(/C=N/NC(=O)CC2C(=O)NN=C2C)c1 (centres undefined) | 0% | 28µM* | -7% | -1% | -13% | 1
Cc1cc(-c2ccc(C)c(S(=O)(=O)Nc3cccc(C)n3)c2)on1 | 1% | 32µM* | -15% | -5% | ? | /
COc1ccc(C2c3c(ncn(CCc4ccccc4)c3=N)Oc3ccc4ccccc4c32)cc1OC (centres undefined) | / | / | -14% | / | -6% | /
Cc1ccc(S(=O)(=O)C(CNS(=O)(=O)c2cc(F)ccc2F)c2cccs2)cc1 (centres undefined) | 9% | -3% | -7% | 6% | / | /
CCCCOc1ccc(Cn2c(=O)oc3ccc(C)cc32)cc1 | 0% | -2% | -2% | -9% | -2% | /
COc1cccc(/C=N/NC(=O)CCc2n[nH]c(=O)[nH]c2=O)c1O | -1%[9.22 µM] | 10µM* | 5% | -5% | 10% | 1
Cc1ccc(-c2nnc(Nc3ccc(O)cc3)c3ccccc23)cc1S(=O)(=O)NC(C)(C)CO | 4% | -3% | 10% | -7% | -21% | /
O=C1c2ccccc2NC(c2ccccn2)N1c1ccccc1F (centres undefined) | 0% | 32µM* | -6% | -9% | -3% | -3
